Source: PubChem BioAssay (NCI)
Compounds without any hit were thinned out: in the full panel of roughly 79,000, 15% have a hit. Cut-off read from the data, not from the text of the source: active = growth inhibition above about 70%; inactive = the rest.

Tests used:
[1] = NCI Yeast Anticancer Drug Screen. Data for the rad50 strain (AID 155);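 note: 0% = growth of vehicle-only cultures of the same strain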; conditions: S. cerevisiae rad50 strain growth inhibition; at 50.0 µM; active compounds read high
In short: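 Yeast carrying a defined DNA repair defect were exposed to test compounds, and growth was compared with vehicle-treated controls to give percent inhibition.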

[2] = NCI Yeast Anticancer Drug Screen. Data for the mec2-1 strain (AID 157); conditions: S. cerevisiae mec2-1 strain, at 50.0 µM, active compounds read high
In short: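 Each compound was tested on mec2-1 yeast, a strain altered in DNA damage repair or cell cycle control. Growth inhibition is reported relative to vehicle.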

[3] = NCI Yeast Anticancer Drug Screen. Data for the sgs1 mgt1 strain (AID 161);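 note: 0% = growth of cultures given vehicle only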; conditions: S. cerevisiae sgs1 mgt1 strain, at 50.0 µM, active compounds read high
In short: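 Read-out: growth inhibition vs vehicle controls. Cells: mutant yeast strain deficient in DNA damage repair.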

[4] = NCI Yeast Anticancer Drug Screen. Data for the cln2 rad14 strain (AID 165);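 note: 0% = growth equal to vehicle treated cultures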; conditions: S. cerevisiae cln2 rad14 strain, at 50.0 µM, active compounds read high
In short: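 Test compounds were added to cln2 rad14 yeast cultures; inhibition of growth was then determined by comparison with vehicle treatment.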

[5] = NCI Yeast Anticancer Drug Screen. Data for the bub3 strain (AID 167); conditions: S. cerevisiae bub3 mutant strain, at 50.0 µM, active compounds read high
In short: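 Compounds were applied to a genetically altered yeast strain carrying a cell-cycle control defect. Growth inhibition was scored against vehicle-treated controls.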

[6] = NCI Yeast Anticancer Drug Screen. Data for the mlh1 rad18 strain (AID 175); conditions: S. cerevisiae mlh1 rad18 strain growth inhibition; at 50.0 µM; active compounds read high
In short: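 Inhibition values reflect reduced growth of mutant yeast versus vehicle-treated controls following compound exposure; the mutations affect DNA damage repair.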

Measured: growth inhibition

CCCCNCCOC(=O)c1ccc(N)cc1
inactive: [1] 2.9% | [2] 2% | [3] 1.9% | [4] 16.4% | [5] 10.1% | [6] 12.1%

CN(C)CCNC(=O)CN
inactive: [1] 0.15% | [2] -12.2% | [3] 4.1% | [4] -0.6% | [5] 5.9% | [6] 2.75%

O=C1c2ccccc2C(=O)N1CC(O)COc1cccc2ccccc12 (stereo not given)
inactive: [1] -23.1% | [2] -79.5% | [3] -24.4% | [4] -13.9% | [5] 8.3% | [6] -14.8%

Nc1ccc(Cl)c(Cl)c1Cl
inactive: [1] 40.5% | [2] -6.2% | [3] 52% | [4] 31% | [5] 43.3% | [6] 35.7%

COC(=O)N1N=C(c2ccccc2)C(C(=O)OC)(C(=O)OC)c2ccccc21
inactive: [1] 45.7% | [2] 11.9% | [3] 24.6% | [4] 16.6% | [5] 20.2% | [6] 36.8%

Cc1c(Cl)cccc1NC(=O)c1c(Cl)c(Cl)c(Cl)c(Cl)c1C(=O)O
inactive: [1] 7.15% | [2] -1.35% | [3] 8.6% | [4] -31.7% | [5] 0.85% | [6] 14.1%

CC(=O)Nc1nc(NC(C)=O)c2nc(CCN(C)c3ccc(C(=O)O)cc3)cnc2n1
inactive: [1] -9.05% | [2] -18.4% | [3] -5.6% | [4] -5.25% | [5] -40.5% | [6] 2.15%

O=c1c2c3c(sc2nc2n1N=CN(c1ccc(F)cc1)C2)CCCC3
inactive: [1] 4.95% | [2] -1.9% | [3] 2.4% | [4] -8.3% | [5] -1.05% | [6] -5.9%

CCCCCC/C=N/Nc1ccc([N+](=O)[O-])cc1[N+](=O)[O-]
inactive: [1] 1.65% | [2] -18.9% | [3] -11.2% | [4] -48.2% | [5] -6.95% | [6] -4.9%

COC(=O)C1CCc2c(OC)ccc(OC)c2C1=O (stereo not given)
inactive: [1] -2.75% | [2] -4.7% | [3] -3.65% | [4] 20.5% | [5] -2.45% | [6] -7.95%

CC(C)(C)OC(=O)N[C@H]1CCN(C2CCCCC2)C1=O
inactive: [1] -34.9% | [2] -10.1% | [3] -22.1% | [4] 7.75% | [5] -6.4% | [6] -62.5%

O=C(O)CCC(CCC(=O)O)(C(=O)O)c1ccccc1
inactive: [1] -20.1% | [2] -6.5% | [3] -8.75% | [4] -42.1% | [5] -1.65% | [6] -7.8%

CN(CCNC(=O)NC1CCCCC1)c1ccccc1
inactive: [1] 3.45% | [2] 0.75% | [3] 15.9% | [4] 2.85% | [5] 8.45% | [6] 35.4%

Nc1nc(N)c2c(Cl)c(CNc3ccc(C(=O)NC(CC(=O)O)CC(=O)O)cc3)ccc2n1
inactive: [1] 19% | [2] 9.65% | [3] 22.2% | [4] -1.35% | [5] -4.05% | [6] 14.4%

O=C1c2ccccc2C(=O)c2cc(C[n+]3ccccc3C3OCCO3)ccc21
inactive: [1] 19% | [2] 7.2% | [3] 42.2% | [4] 15.8% | [5] -0.8% | [6] 2.55%

CN(/N=C/C=N/N(C)C1=NCCCN1)C1=NCCCN1
inactive: [1] -0.95% | [2] 1.15% | [3] 3.8% | [4] 9.1% | [5] 13.2% | [6] -6.35%

C/C=C/C(=O)Nc1cc(Cl)ccc1C
inactive: [1] -1.25% | [2] -8.1% | [3] -4.95% | [4] -52.1% | [5] 9.4% | [6] 5.55%

CCCCCCCCCCCCn1[nH]c(C)c(C(=S)SCCCCCCCC)c1=O
inactive: [1] -7.2% | [2] 1.05% | [3] -0.9% | [4] 1.45% | [5] 3% | [6] 7.3%

N#C/C(=N\N=C(/C#N)c1ccc(Cl)cc1)c1ccc(Cl)cc1
inactive: [1] -5.8% | [2] -1.85% | [3] -5.5% | [4] -6.4% | [5] -4.25% | [6] -5.15%

CCOC(=O)OC1CCCCC1c1ccccc1 (stereo not given)
inactive: [1] 13.7% | [2] -12.9% | [3] -7.15% | [4] -14.9% | [5] -20.1% | [6] -16.2%
